# PubChem BioAssay AID1345085 (National Center for Advancing Translational Sciences (NCATS), 2018)
# Inconclusive results are not listed. Entries that show only a call come without a potency. The source made the active and inactive calls. Calls follow the shape of the dose curve; as a rule, active = well fitted cell-killing curve with a large enough effect; inconclusive = small, poorly fitted or top-dose-only effect, or effect the other way; inactive = no such curve, though single readings can be large or run the other way.
# System: SW626
# Assay: Confirmatory qHTS for gynecologic anti-cancer compounds from libraries of approved drugs and bioactive compounds; also: nearly all actives have a fitted effect of over 55% in size
# Settings: gynecologic cancer cell panel viability, ATPlite luminescence, 48 h; series mostly up to 57.6 µM
# In short: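 Cells (1,000/well) plated 16 h, then exposed 48 h at 37 °C to 11 concentrations (1:3) from 57.5 uM to 0.977 nM. Viability by ATPlite luminescence after 15 min; IC50 derived, with HEK 293T used for selectivity index.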
# Potency is read from the fitted curve at half-maximal effect.
row,Compound,Potency
1,C=C(C)[C@H]1Cc2c(ccc3c2O[C@@H]2COc4cc(OC)c(OC)cc4[C@@H]2C3=O)O1,inactive
2,CCNC(=O)C[C@@H]1N=C(c2ccc(Cl)cc2)c2cc(OC)ccc2-n2c(C)nnc21,inactive
3,C[C@H]1CCC/C=C/C2C[C@H](O)C[C@H]2[C@H](O)/C=C/C(=O)O1 (some centres not stated),172 nM (active)
4,O=C(O)Cc1ccccc1,inactive
5,CCOc1ccccc1-n1c(C(C)N2CCN(C(=O)COc3ccc(Cl)cc3)CC2)nc2ccccc2c1=O (configuration not stated),4850 nM (active)
6,C[C@]12CC[C@H]3[C@@H](CCC4=CC(=O)CC[C@@H]43)[C@@H]1CC[C@@H]2OC(=O)CCc1ccccc1,inactive
7,CCN1CCN(C(=O)Cc2ccc(Nc3ncc(F)c(Nc4ccc(C(=O)Nc5ccccc5Cl)cc4)n3)cc2)CC1,inactive
